Compound activity deposited in PubChem BioAssay by The Scripps Research Institute Molecular Screening Center.
GPR151 activ = activators of human GPR151; AID 1508602; PathHunter beta-arrestin GPR151 cells, luminescence; activation, % at 11.2 µM; hit rate 1% among 650,000; Q8TDV0; in the data active means activation above about 4.9%;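 further: 0% = median of compound wells and 100% = cells with positive control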
Target sequence (Q8TDV0 whole entry, looked up): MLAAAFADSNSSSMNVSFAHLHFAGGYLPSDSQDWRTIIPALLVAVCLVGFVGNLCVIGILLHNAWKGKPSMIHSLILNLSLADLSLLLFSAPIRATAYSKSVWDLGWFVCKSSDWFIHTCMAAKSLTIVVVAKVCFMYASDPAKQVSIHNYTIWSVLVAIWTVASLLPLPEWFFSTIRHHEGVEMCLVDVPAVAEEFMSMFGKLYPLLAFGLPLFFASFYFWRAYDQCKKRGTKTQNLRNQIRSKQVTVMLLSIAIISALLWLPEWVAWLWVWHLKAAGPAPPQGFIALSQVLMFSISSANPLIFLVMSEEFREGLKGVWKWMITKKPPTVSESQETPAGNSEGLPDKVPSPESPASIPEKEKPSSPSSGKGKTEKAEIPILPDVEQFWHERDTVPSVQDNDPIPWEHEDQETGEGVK
TEAD-YAP block = TEAD-YAP interaction inhibition; HEK-TIYL cells, TEAD-Gal4/YAP UAS-luciferase luminescence; inhibition, % at 9.12 µM; hit rate 1.4% among 640,000; in the data active means inhibition above about 32%;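 further: 0% = median of test compound wells and 100% = reference inhibitor wells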
MITF primary = human MITF inhibition, primary screen; O75030; AlphaScreen MITF homodimerization, bead proximity signal; inhibition, % at 2.6 µM; hit rate 0.91% among 650,000; in the data active means inhibition above about 50%;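 further: 0% = vehicle wells with protein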
FBW7 act = human FBW7 E3 ligase activation, primary screen. Q969H0. normalized activity (activation), % at 26.1 µM. AlphaScreen FBW7–phospho-cyclin E peptide binding, activator screen. hit rate 0.13% among 650,000; in the data active means normalized activity above about 1.9%;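 further: purified mutant Fbw7 with reduced substrate affinity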
GPR151 confirm = human GPR151 activation, confirmation screen. shares compounds with GPR151 activ. GPR151 PathHunter beta-arrestin cells, luminescence, 90 min; % of EA-reagent control over plate median. activation, % at 11.2 µM. 6,700 tested, under 10 active;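 active means mean percent activation across replicates above the confirmation screen cutoff of 4.91%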
GPR119 ag = counter-screen for GPR151 activators: effect on human GPR119. AID 1508611. GPR119 PathHunter beta-arrestin cells, luminescence, 90 min; 0 = compound-well median, 100 = enzyme-acceptor control. shares compounds with GPR151 activ. hit rate 0.3% among 6,700. activation, % at 11.2 µM;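 active means mean percent activation in the counterscreen above 29.09%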;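 further: counterscreen on off-target GPR119 to flag nonselective hits from the GPR151 activator screen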
* marks the source's active call; other numbers are inactive results; nt = not tested or not shown. The list is not random: actives were taken first. Their share in the collection is about 3.5%.

SMILES	GPR151 activ	TEAD-YAP block	MITF primary	FBW7 act	GPR151 confirm	GPR119 ag
COc1cc(C(=O)O)cc(Cl)c1OCC(C)C	0	0	2	0	nt	nt
CCOc1cc(C=C(C(=O)OC)C(=O)OC)ccc1OCc1ccc([N+](=O)[O-])cc1	5.2*	14	5	0	1	10
O=C(C1CCN(S(=O)(=O)c2ccccc2)CC1)N1CCCC2CCCCC21 (stereo not given)	6.2*	4	11	0	1	5
O=C1NC2(CCc3ccccc3C2)C(=O)N1CN1CCN(Cc2ccc3c(c2)OCO3)CC1 (stereo not given)	8.3*	9	5	0	0	-1
COc1ccc(CN2CCCC(N3CCN(c4ccccc4OC)CC3)C2)cc1O (stereo not given)	1	-1	-2	0	nt	nt
COc1ccc(NC(=O)N2CCC(n3cnc4cccnc43)CC2)cc1	0	13	9	1	nt	nt
c1ccc(Cc2nc3c4c(-c5ccccc5)c(-c5ccccc5)oc4ncn3n2)cc1	0	-1	-2	0	nt	nt
CCCCNC(=O)CSc1nnc(NC(C)=O)s1	6.4*	4	-3	0	0	1
CN1C(=O)/C(=C2\SC(=S)N(c3ccc(CC(=O)O)cc3)C2=O)c2ccccc21	6.9*	3	11	0	0	0
COC(=O)c1cccc(NC(=O)COc2ccc(C(C)C)c(C)c2)c1	0	-7	17	1	nt	nt
CCOC(=O)Nc1ccc2c(CSc3nc(C)cs3)cc(=O)oc2c1	-2	-3	-11	0	nt	nt
Cc1cccc(C(=O)NNC(=O)/C=C/C(=O)O)c1	9.2*	-44	-1	0	-1	-8
O=C(CSc1nnc(NC(=O)Cc2ccc(F)cc2)s1)NCC1CCCO1 (stereo not given)	5.0*	10	4	1	0	11
CCN(C(=O)Cc1nc(-c2ccc(OC)cc2)no1)c1ccccc1C	8.9*	7	6	0	1	-6
CC1(C)C=C(c2ccc(O)cc2O)CC(C)(C)N1	0	4	-17	0	nt	nt
COc1cc2c(cc1OC)[C@@H](c1ccccc1)CN(C)CC2	7.5*	2	24	0	0	-8
COc1ccc(NC(=O)CN2C(=O)C(c3ccccc3)Oc3cccnc32)cc1OC (stereo not given)	6.3*	-3	-4	0	0	0
COCCNc1nc(SCC(=O)NCCc2ccc(S(N)(=O)=O)cc2)nc2ccccc12	4.9*	0	3	0	-1	-12
Cc1nc2ccccn2c1C(=O)NCc1ccc2c(c1)OCO2	0	6	14	1	nt	nt
CC1=C(C(=O)Nc2ccc(F)cc2)C(c2ccc(N(C)C)cc2)C2=C(CC(C)(C)CC2=O)N1 (stereo not given)	5.6*	-34	14	0	0	4
COC(=O)C1=CN(CC2CCCO2)C=C(C(=O)OC)C1c1cccc(F)c1 (stereo not given)	5.7*	-4	2	0	2	15
CC(=O)c1cccc(NC(=O)CC2S\C(=N/N=C/C=C/c3ccccc3)NC2=O)c1 (stereo not given)	9.3*	-2	8	0	2	12
COc1ccc(COC2OC(COC(C)=O)C(OC(C)=O)C(OC(C)=O)C2NC(C)=O)cc1 (stereo not given)	2	-1	11	0	nt	nt
COc1cc([N+](=O)[O-])ccc1NC(=O)COC(=O)C(CC(C)C)NC(N)=O (stereo not given)	5.3*	-5	4	0	0	-2
COc1ccc(C(Nc2cc(C)ccn2)c2ccc3ccc(C)nc3c2O)cc1OC (stereo not given)	0	28	20	0	nt	nt
SMILES	GPR151 activ	TEAD-YAP block	MITF primary	FBW7 act	GPR151 confirm	GPR119 ag
COc1ccc(CCNc2nc(Nc3ccc(N4CCOCC4)cc3)nc3c2ncn3-c2ccccc2)cc1	6.5*	12	12	0	0	10
CCCCCCc1c(C)c2ccc(OC(C)C(=O)OC)cc2oc1=O (stereo not given)	5.7*	4	-6	0	0	-10
c1c2c(cc3c1OCCO3)C1CN(C2)Cc2cc3c(cc21)OCCO3	7.4*	10	6	0	0	0
C=CCNCCOc1cc(C)cc(C(C)C)c1	-1	-13	-19	0	nt	nt
O=C(Nc1ccc(Cl)c(Cl)c1)c1ccc(F)c(S(=O)(=O)NC2CCCC2)c1	-1	10	14	0	nt	nt
Cc1cccc(N2C(=O)NC(=O)/C(=C\c3ccc(O)c(Cl)c3)C2=O)c1	0	2	-6	0	nt	nt
CCCCOC(=O)C1=C(C)N(C)C(=O)NC1c1cc(OC)ccc1OC (stereo not given)	0	5	6	0	nt	nt
Cc1cc(C)nc(-n2nc(C)cc2C)n1	0	-6	2	0	nt	nt
O=C(O)CCC/C=C\C[C@H]1C(=O)C=C[C@@H]1CC[C@@H](O)CCc1ccccc1	3	nt	-10	nt	nt	nt
OC1(c2ccccc2)C[n+]2ccccc2N1Cc1ccccc1 (stereo not given)	1	5	-2	0	nt	nt
CCOC(=O)c1c(NC(=O)CNCC(O)CO)sc(C)c1C (stereo not given)	5.3*	-16	-11	0	1	5
C/C=C/c1ccc(OCCCCNCCN(C)C)c(OC)c1	0	0	-34	0	nt	nt
COc1ccc(-c2nc(NC3CCN(Cc4ccccc4)CC3)c3ncn(C(C)C)c3n2)cc1	-3	-3	10	0	nt	nt
Cc1cccc2cc(CN(Cc3ccco3)Cc3nnnn3C(C)(C)C)c(=O)[nH]c12	6.2*	2	3	0	0	2
Cn1cc(CN[C@H]2C[C@H]3C(=O)N[C@@H](Cc4ccccc4)C(=O)N3C2)c(-c2ccccc2)n1	9.8*	-16	-19	0	0	4
Nc1nnc(SCC(=O)OCC(=O)Nc2nc(-c3ccccc3)cs2)s1	1	-2	-7	0	nt	nt
CCn1nc(C)c(CN2CCOc3ccc(C(C)(O)COc4ccccc4)cc3C2)c1C (stereo not given)	6.3*	-1	-11	0	-1	-13
Nc1sc(-c2ccccc2)cc1C(=O)N/N=C/c1cccs1	8.4*	5	-6	0	-1	-5
COC(=O)C(NC(=O)c1cccs1)C12CC3CC(CC(C3)C1)C2 (stereo not given)	5.1*	-4	3	0	0	-7
CCOC(=O)c1c(NC(=O)c2ccccc2F)sc2c1CCCCC2	2	7	9	0	nt	nt
O=C(NCc1ccccc1)NC1(C(=O)N2CCN(c3ncccn3)CC2)CCCCC1	0	-8	4	0	nt	nt
COc1ccc(S(=O)(=O)N2CCN(c3ccccc3OC)CC2)cc1Cl	1	1	-10	0	nt	nt
CN(C(=O)c1noc2c1COc1ccccc1-2)c1ccccc1Cl	0	-22	7	0	nt	nt
O=C(Nc1ccc2oc(-c3cccc(I)c3)nc2c1)c1ccc(-c2cccc([N+](=O)[O-])c2)o1	-1	2	-6	0	nt	nt
CCSC1=C(C#N)C(c2ccc3c(c2)OCO3)C2=C(CCCC2=O)N1 (stereo not given)	5.5*	7	16	0	1	0
